The structures appear in SMILES notation. This is part of a sample that, as a whole, favours compounds with a hit. Of some 83,000 tested, about 20% had one in any assay.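 Values shown are percent growth following 48 h exposure of cells in 96-well plates to a single concentration of compound; below 10 was considered active.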 A number with no mark means an inactive call. Calls of active or inactive are those of the source.

Some test systems named below: NCI-H23 lung; NCI-H226 lung; NCI-H322M lung; HOP-62 NSCLC; NCI-H460 lung; HOP-92 NSCLC; NCI-H522 lung; A549/ATCC NSCLC; 786-0 renal; COLO 205 colon.
Holding throughout (experiment): NCI-60 one-dose screen, 48 h (100 = growth as untreated, 0 = no growth, -100 = all killed)
What all share (settings): 10 µM unless noted

For `COc1ccc2c(c1)c(-c1nc(-c3cn(C)c4ncccc34)cs1)cn2CCCN1CCCCC1`, the growth was 79.4% in the assay with NCI-H23 lung; 67.1% with NCI-H226 lung; 80.3% with NCI-H322M lung; 74.9% with HOP-62 NSCLC; -40.4% (active) in the assay on NCI-H460 lung; 48.7% with HOP-92 NSCLC. Further, the growth in the assay on NCI-H522 lung was 87.7%; with A549/ATCC NSCLC, 25.2%; in the assay on 786-0 renal it was -31.3% (active); in the assay on COLO 205 colon, -65.8% (active).
Consider `O=c1[nH]c(=S)[nH]c2nc[nH]c12`, for which the growth with NCI-H23 lung is 88.6%; with NCI-H226 lung it was 99.8%; in the assay with NCI-H322M lung, 118%; in the assay with HOP-62 NSCLC, 86.9%; with NCI-H460 lung it was 112%; in the assay with HOP-92 NSCLC it was 108%. Further, the figures for the growth with NCI-H522 lung, in the assay with A549/ATCC NSCLC and in the assay with 786-0 renal were 100%, 99.1% and 91.6%, respectively.
`O=c1c(CNc2ccc(S(=O)(=O)Nc3ncccn3)cc2)coc2ccccc12`: the growth in the assay with NCI-H23 lung was 102%; in the assay on NCI-H226 lung, 103%; in the assay on NCI-H322M lung, 97.1%; in the assay on HOP-62 NSCLC it was 93%; in the assay on NCI-H460 lung, 105%; with HOP-92 NSCLC, 102%. Besides, the growth in the assay on NCI-H522 lung was 89.7%; in the assay with A549/ATCC NSCLC it was 93.5%; in the assay with 786-0 renal, 102%.
Take `CN(C)CCCCC(C(=O)CBr)(c1ccccc1)c1ccccc1`: the growth is 30.6% in the assay on NCI-H23 lung; 86.1% with NCI-H226 lung; 74.5% with NCI-H322M lung; 51.8% in the assay on HOP-62 NSCLC; 49.5% with NCI-H460 lung; -12.2% (active) with HOP-92 NSCLC. The values for the growth in the assay with NCI-H522 lung, in the assay with A549/ATCC NSCLC and in the assay on 786-0 renal were -90% (active), 49.7% and 5.16% (active), respectively.
For `O=C1C(=O)c2ccccc2C(O)=C1CCCc1ccc(C2CCCCC2)cc1`, the growth in the assay on NCI-H23 lung is 36.9%; in the assay on NCI-H226 lung, 47.1%; in the assay on NCI-H322M lung it was 81.3%; in the assay with HOP-62 NSCLC, 44%; in the assay with NCI-H460 lung, 7.15% (active); with HOP-92 NSCLC, 40.7%. In addition, the values for the growth with NCI-H522 lung, in the assay with A549/ATCC NSCLC and with 786-0 renal were 54.7%, 21.1% and 30.8%, respectively.
As for `COc1ccc(C(=O)c2ccc(C)cc2)c(OC)c1OC`, the growth is 82.9% in the assay on NCI-H23 lung; 90.1% in the assay with NCI-H226 lung; 111% in the assay on NCI-H322M lung; 78.5% in the assay on HOP-62 NSCLC; 87.1% in the assay with NCI-H460 lung; 85.6% with HOP-92 NSCLC. Moreover, the growth is 81.8% with NCI-H522 lung, 78.3% with A549/ATCC NSCLC, 107% in the assay on 786-0 renal and 70.8% with COLO 205 colon.
Regarding `C(=C\c1c[nH]c2ccccc12)/c1ccc2ccccc2n1`, the growth was 91.3% with NCI-H23 lung; 76.5% in the assay with NCI-H226 lung; 77.5% in the assay on NCI-H322M lung; 89.6% with HOP-62 NSCLC; 79.7% in the assay with NCI-H460 lung; 61.3% in the assay on HOP-92 NSCLC. Further, the values for the growth in the assay on NCI-H522 lung, in the assay on A549/ATCC NSCLC and in the assay with 786-0 renal were 53.8%, 63.3% and 77.8%, respectively.
Turning to `CCCCC[C@H]1C/C=C2/C(=O)C(Cl)=C[C@@H]2C/C=C\CCCC(=O)O1`, the growth in the assay with NCI-H23 lung was -34.5% (active); in the assay with NCI-H226 lung, -32.7% (active); with NCI-H322M lung, -74.2% (active); in the assay on HOP-62 NSCLC it was -36.7% (active); with NCI-H460 lung, -16.6% (active); in the assay with HOP-92 NSCLC, -48.9% (active). For the same compound, the growth with NCI-H522 lung was -73.1% (active); in the assay on A549/ATCC NSCLC it was -35.6% (active); in the assay on 786-0 renal it was -73.4% (active).
Take `CC1(C)C=CC[C@]2(C)[C@H]3CC[C@@H]4[C@H]5[C@H](C(=O)/C=C/c6cccnc6)CC[C@]5(CO)CC[C@@]4(C)[C@]3(C)CC[C@@H]12`: the growth was -60% (active) with NCI-H23 lung; -54.1% (active) in the assay with NCI-H226 lung; 9.88% (active) in the assay with NCI-H322M lung; -81.3% (active) in the assay on HOP-62 NSCLC; -62.4% (active) in the assay with NCI-H460 lung; -92.7% (active) in the assay on HOP-92 NSCLC. In addition, the growth in the assay with NCI-H522 lung was -73.7% (active); in the assay on A549/ATCC NSCLC, -41.5% (active); in the assay on 786-0 renal, -59.8% (active); in the assay with COLO 205 colon it was -71.9% (active).
Regarding `COc1cccc(NC(=O)c2sc3nc4c(cc3c2N)C(=O)CCC4)c1`, the growth in the assay with NCI-H23 lung was 21.8%; in the assay on NCI-H226 lung it was 74.9%; in the assay on NCI-H322M lung it was 56.5%; in the assay with HOP-62 NSCLC, 27.8%; in the assay with NCI-H460 lung it was 1.73% (active); in the assay with HOP-92 NSCLC, 57.3%. Further, the growth is -21.1% (active) in the assay on NCI-H522 lung, 22.5% in the assay on A549/ATCC NSCLC and 41.1% with 786-0 renal.
For the compound `N#CC1=C(N)Oc2c(c(N)nn2-c2ccccc2)C1c1ccc(Cl)cc1` (centres undefined), the growth with NCI-H23 lung was 93.4%; in the assay on NCI-H226 lung, 87.2%; in the assay on NCI-H322M lung, 101%; with HOP-62 NSCLC it was 89.8%; in the assay with NCI-H460 lung, 103%; with HOP-92 NSCLC, 92.7%. For the same compound, the growth in the assay with NCI-H522 lung is 87.6%; with A549/ATCC NSCLC, 100%; in the assay on 786-0 renal it was 98.8%.
On to `COc1ccc(C(=O)/C=C/c2cc(-c3cc(OC)c(OC)c(OC)c3)n[nH]2)cc1OC`, for which the growth with NCI-H23 lung was 71.2%; with NCI-H226 lung, 20.8%; with NCI-H322M lung, -42.4% (active); with HOP-62 NSCLC, -56.6% (active); with NCI-H460 lung, -17.4% (active); with HOP-92 NSCLC it was 42.8%. Also, the values for the growth in the assay on NCI-H522 lung, in the assay with A549/ATCC NSCLC and with 786-0 renal were -78.5% (active), 31.3% and -34.7% (active), respectively.
Regarding `CC1(C)CC[C@]2(CO)CC[C@]3(C)C(=CC[C@@H]4[C@@]5(C)CC[C@H](NCO)C(C)(C)[C@@H]5CC[C@]43C)[C@@H]2C1`, the growth in the assay with NCI-H23 lung is -64.8% (active); in the assay with NCI-H226 lung it was 43.1%; in the assay on NCI-H322M lung, 7.27% (active); in the assay with HOP-62 NSCLC it was -32.1% (active); in the assay on NCI-H460 lung it was -70.5% (active); in the assay with HOP-92 NSCLC, 22.2%. For the same compound, the growth is -29.5% (active) in the assay with NCI-H522 lung, -50% (active) in the assay on A549/ATCC NSCLC and -80% (active) in the assay on 786-0 renal.
On to `Cc1cc(N2CCCCC2)nc(N(CCCNc2ccnc3cc(Cl)ccc23)Cc2ccco2)n1`, for which the growth in the assay with NCI-H23 lung was 21.4%; in the assay with NCI-H226 lung, 57.1%; in the assay on NCI-H322M lung, 19.6%; in the assay on HOP-62 NSCLC, 8.53% (active); in the assay on NCI-H460 lung, 10.7%; in the assay on HOP-92 NSCLC, -6.02% (active). The growth with NCI-H522 lung was 49.9%; with A549/ATCC NSCLC, 18.4%; with 786-0 renal, 24.2%.

For the origin of these results see PubChem BioAssay (NCI).
